FMDV antiviral: foot and mouth disease virus antiviral activity; FMDV antiviral cell-based qHTS; Potency, µM (highest dose often 57.9 µM), hits mostly inhibitors; AID 1159524; actives 1.2% (n = 410,000); calls by dose curve; tested in HEK293T cells; also: read-out not given here; nearly all actives have a fitted effect of over 45% in size
Marburg entry inh: blocks Marburg virus binding to or entry into cells | Marburg virus pseudotyped entry inhibition, cell reporter | Potency, µM (series often up to 37.8 µM), hits mostly inhibitors | actives 1.8% (n = 300,000) | AID 540276; calls by dose curve; tested in HEK293 cells
HCMV inh: human cytomegalovirus inhibition. AID 1259415. activity change, negative = inhibition, % at 57.5 µM. HFF cells, HCMV-luciferase reporter, 72 h; active compounds read low. actives 4.5% (n = 410,000); in the data active = activity change below about -60%; inconclusive = no clear call, values can overlap the other calls; inactive = above about -39%
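Cell-based, HFFs, 1000 cells/well, 16 h 37C; cpds in DMSO + HCMV-luc, MOI 1 PFU/cell; 72 h 37C; OneGlo luminescence after 5 min RT; norm. to buffer vs Salinomycin 10uM.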
FBPA Giardia inh: blocks Giardia fructose-bisphosphate aldolase activity; A8B2U2; purified Giardia FBPA; Potency, µM (highest dose often 59.6 µM), usual class: inhibitors; actives 0.71% (n = 290,000); also: nearly all actives have a fitted effect of over 55% in size
Target sequence (A8B2U2 whole entry, looked up): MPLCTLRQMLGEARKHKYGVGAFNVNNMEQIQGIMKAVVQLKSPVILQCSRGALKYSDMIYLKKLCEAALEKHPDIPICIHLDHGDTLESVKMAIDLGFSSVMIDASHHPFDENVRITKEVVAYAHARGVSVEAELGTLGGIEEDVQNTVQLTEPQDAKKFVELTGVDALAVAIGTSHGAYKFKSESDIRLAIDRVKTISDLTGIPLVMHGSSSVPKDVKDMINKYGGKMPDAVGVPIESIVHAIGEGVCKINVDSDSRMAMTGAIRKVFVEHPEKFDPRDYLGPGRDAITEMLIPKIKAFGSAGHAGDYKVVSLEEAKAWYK
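40 nM FBPA preincubated 10 min at RT with compound (up to 57.5 uM final), then substrate plus GAPDH/TPI/NAD/arsenate coupling and diaphorase/resazurin added. Fluorescence read after 20 min at RT, 525/598 nm.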
LASV entry inh: inhibitors of Lassa virus binding or cell entry; Potency, µM (doses to about 37.9 µM), most hits filed as inhibitors; Lassa virus pseudotype entry inhibition, cell reporter; AID 540256; actives 1.2% (n = 300,000); calls by dose curve; tested in HEK293 cells; also: nearly all actives have a fitted effect of over 50% in size
HCV inh: blocks hepatitis C virus; Potency, µM (doses to about 41.8 µM), most hits filed as inhibitors; AID 651820; actives 3.4% (n = 340,000); Huh7.5.1 HCVcc-Cre infection, luciferase reporter, 44 h
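After 44 h co-culture of compound, cells and HCVcc-Cre (~0.5 moi), substrate is added for 15 min at room temperature and luciferase measured over 15 sec. Cells were seeded at 1,000/well and pre-cultured 4 h.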
A number is an active result; ! = not active in a repeat. A selection: hits, their analogues and other compounds. The true share with any hit is near 8.3%. Unless noted, calls follow the shape of the dose curve; as a rule, active = well fitted curve in the direction sought with a large enough effect; inconclusive = small, poorly fitted or top-dose-only effect, or another doubt; inactive = no such curve, though single readings can be large; an effect the other way counts as inactive or inconclusive.

How did CCn1cc(S(=O)(=O)c2cccc(C)c2)c(=O)c2cc(F)c(N3CCCC(C)C3)cc21 (centres undefined) do in these assays?
FMDV antiviral: inactive; HCMV inh: inactive; LASV entry inh: inactive

Results for CC(=O)O[C@@]12CO[C@@H]1C[C@@H](O)[C@@]1(C)C(=O)[C@H](O)C3=C(C)[C@@H](OC(=O)[C@H](O)[C@@H](NC(=O)c4ccccc4)c4ccccc4)C[C@@](O)([C@@H](OC(=O)c4ccccc4)C12)C3(C)C (some centres undefined) ?
FMDV antiviral: inactive; HCMV inh: inconclusive; FBPA Giardia inh: inactive; HCV inh: 0.32µM

How did C[C@H](N)C(=O)N[C@@H](CO)C(=O)N[C@H](C(=O)N[C@H](C(=O)N[C@H](C(=O)N[C@@H](CC(N)=O)C(=O)N[C@@H](Cc1ccc(O)cc1)C(=O)N[C@H](C(=O)O)[C@@H](C)O)[C@@H](C)O)[C@@H](C)O)[C@@H](C)O do in these assays?
FBPA Giardia inh: inactive

What do the screens show for `Cc1cc(C(=O)NC2CCCc3ccccc32)no1` (centres undefined)?
FMDV antiviral: inactive; Marburg entry inh: inactive; HCMV inh: inactive; FBPA Giardia inh: inactive; LASV entry inh: inactive; HCV inh: inactive

How did c1ccc(N2CCN(c3nnc(Cc4cccnc4)c4ccccc34)CC2)nc1 do in these assays?
FMDV antiviral: 10µM; Marburg entry inh: inactive; HCMV inh: inconclusive; FBPA Giardia inh: inactive; LASV entry inh: inactive; HCV inh: inconclusive

How did CCOC(=O)c1c(C)n(C)c2ccc(OCC(O)Cn3c(C)nc4ccccc43)cc12 (centres undefined) do in these assays?
FMDV antiviral: 17.8µM; Marburg entry inh: inconclusive; HCMV inh: -60.1; FBPA Giardia inh: inactive; LASV entry inh: inconclusive; HCV inh: 10µM

How did CCOC(=O)c1c(NC(=O)CSc2nnc3c(n2)[nH]c2ccc(F)cc23)sc(C(C)=O)c1C do in these assays?
FMDV antiviral: inactive; Marburg entry inh: inactive; HCMV inh: inactive; FBPA Giardia inh: inactive; LASV entry inh: inactive; HCV inh: inconclusive

What do the screens show for `Cc1nc2cnc(Oc3ccccc3)nc2n(Cc2cccs2)c1=O`?
FMDV antiviral: inactive; FBPA Giardia inh: inactive

What do the screens show for `CCCCn1nc2cc(C(=O)NCc3ccccc3OC)ccc2c1OCC`?
FMDV antiviral: inactive; HCMV inh: inactive; FBPA Giardia inh: inactive; HCV inh: 3.5µM

How did Oc1ccc2ccccc2c1C=NCc1cn2ccsc2n1 do in these assays?
Marburg entry inh: inactive; HCMV inh: inactive; FBPA Giardia inh: 1µM; LASV entry inh: inactive; HCV inh: inactive

Results for O=C(c1cccnc1)C1CCCN(Cc2ccc3c(c2)CN(C(=O)c2cn4ccccc4n2)CCO3)C1 (centres undefined) ?
FMDV antiviral: inactive

How did CC1CCC(NC(=O)C2CCN(c3nc4ccccc4s3)CC2)CC1 (centres undefined) do in these assays?
FMDV antiviral: inactive; Marburg entry inh: inactive; HCMV inh: inactive; LASV entry inh: inconclusive; HCV inh: 10µM

What do the screens show for `CCSc1nnc2n(-c3ccc(OC)cc3)c(=O)c3c4c(sc3n12)CCCC4`?
FMDV antiviral: inactive; Marburg entry inh: inactive; HCMV inh: -85; FBPA Giardia inh: inactive; LASV entry inh: inactive; HCV inh: inactive

How did NC(=O)CC(NC(=O)Cc1ccc(Br)cc1)c1ccc(NCC2CC2)c([N+](=O)[O-])c1 (centres undefined) do in these assays?
FMDV antiviral: inconclusive; HCMV inh: inactive; FBPA Giardia inh: inactive; HCV inh: inactive

How did COc1ccc2c(c1)c(CC(=O)OCC(=O)N(C)C)c(C)n2C(=O)c1ccc(Cl)cc1 do in these assays?
FMDV antiviral: inactive; Marburg entry inh: 25µM; HCMV inh: inactive; FBPA Giardia inh: inactive; LASV entry inh: inconclusive; HCV inh: inactive

How did CCOc1ccc(-c2csc(NC(=O)c3ccc(S(=O)(=O)N4CCc5ccccc5C4)cc3)n2)cc1 do in these assays?
FMDV antiviral: inactive; Marburg entry inh: inactive; HCMV inh: inactive; FBPA Giardia inh: inactive; LASV entry inh: inactive; HCV inh: inactive

What do the screens show for `COC(=O)c1cc(NC(=O)c2cc(-c3ccccc3Cl)oc2C(F)(F)F)ccc1N1CCOCC1`?
FMDV antiviral: inactive; HCMV inh: inactive; FBPA Giardia inh: inactive; HCV inh: 15.8µM

What do the screens show for `NC(=O)C1CCCN(Cc2ccc3c(c2)CN(Cc2cn[nH]c2-c2ccc(F)cc2)CCO3)C1` (centres undefined)?
FMDV antiviral: inactive

How did Cc1cccc(CNc2ccc(C(CC(N)=O)NC(=O)Cc3cccc4ccccc34)cc2[N+](=O)[O-])c1 (centres undefined) do in these assays?
FMDV antiviral: inactive; HCMV inh: -78.7; FBPA Giardia inh: inactive; HCV inh: inactive

How did N#Cc1ccc(OCc2cn(CC(=O)c3ccc(O)cc3)nn2)cc1 do in these assays?
LASV entry inh: inactive

How did O=c1[nH]c(O)c(N=Nc2ccc3c(c2)OCCO3)c(=O)[nH]1 do in these assays?
FMDV antiviral: inconclusive; Marburg entry inh: inconclusive; HCMV inh: -82.1; FBPA Giardia inh: inactive; LASV entry inh: inconclusive; HCV inh: inactive

What do the screens show for `Cc1cc(C)cc(-n2ncc3c2CCCC3NC(=O)c2ccccc2)c1` (centres undefined)?
FMDV antiviral: inconclusive; HCMV inh: inactive

How did O=C(Nc1ccc(F)c(F)c1)c1oc2ccccc2c1NC(=O)C1CCCO1 (centres undefined) do in these assays?
FMDV antiviral: inactive; Marburg entry inh: inactive; HCMV inh: -65; FBPA Giardia inh: inactive; LASV entry inh: inactive; HCV inh: inactive

How did COC(=O)c1c(C)cc(O)c(C=O)c1O do in these assays?
FMDV antiviral: inactive; HCV inh: inactive

What do the screens show for `CCn1c2ccccc2c2cc(NC(=O)COC(=O)c3ccccc3F)ccc21`?
FMDV antiviral: inactive; Marburg entry inh: inactive; HCMV inh: inactive; FBPA Giardia inh: inactive; LASV entry inh: inactive; HCV inh: inconclusive

Results for N#C/C(=C\c1ccc(O)cc1)C(=O)O ?
FMDV antiviral: inactive; HCMV inh: -73!; FBPA Giardia inh: inactive; HCV inh: 1.1µM

Results for COc1ccc(CNS(=O)(=O)c2cnc(N)nc2)c(OC)c1 ?
FMDV antiviral: inactive; HCMV inh: inactive; LASV entry inh: inactive

Results for CC(=O)O[C@H]1C(=O)[C@@]2(C)[C@H]([C@H](OC(=O)c3ccccc3)[C@]3(O)C[C@H](OC(=O)[C@H](O)[C@@H](NC(=O)c4ccccc4)c4ccccc4)C(C)=C1C3(C)C)[C@]1(OC(C)=O)CO[C@@H]1C[C@@H]2O ?
FMDV antiviral: inconclusive; Marburg entry inh: inconclusive; HCMV inh: -70; FBPA Giardia inh: inactive; HCV inh: inconclusive

Results for COc1ccc(NC(=O)CCCCCN2C(=O)CCC2=O)cc1Cl ?
FMDV antiviral: inactive; Marburg entry inh: inactive; HCMV inh: inactive; FBPA Giardia inh: inactive; LASV entry inh: inactive
